# Experimental data: ChEMBL document CHEMBL2218924, “A broad activity screen in support of a chemogenomic map for kinase signalling research and drug discovery” (Biochem J, 2013)
# Legend:
# [1] = molecular target: Death-associated protein kinase 1 (Homo sapiens) (UniProt P53355); conditions: at 10 µM
# [2] = molecular target: Death-associated protein kinase 2 (Homo sapiens) (UniProt Q9UIK4); conditions: at 1 µM
# [3] = molecular target: Death-associated protein kinase 2 (Homo sapiens) (UniProt Q9UIK4); conditions: at 10 µM
# [4] = molecular target: T1, Serine/threonine-protein kinase DCLK2 (Homo sapiens) (UniProt Q8N568); conditions: at 1 µM
# T1 sequence (whole entry): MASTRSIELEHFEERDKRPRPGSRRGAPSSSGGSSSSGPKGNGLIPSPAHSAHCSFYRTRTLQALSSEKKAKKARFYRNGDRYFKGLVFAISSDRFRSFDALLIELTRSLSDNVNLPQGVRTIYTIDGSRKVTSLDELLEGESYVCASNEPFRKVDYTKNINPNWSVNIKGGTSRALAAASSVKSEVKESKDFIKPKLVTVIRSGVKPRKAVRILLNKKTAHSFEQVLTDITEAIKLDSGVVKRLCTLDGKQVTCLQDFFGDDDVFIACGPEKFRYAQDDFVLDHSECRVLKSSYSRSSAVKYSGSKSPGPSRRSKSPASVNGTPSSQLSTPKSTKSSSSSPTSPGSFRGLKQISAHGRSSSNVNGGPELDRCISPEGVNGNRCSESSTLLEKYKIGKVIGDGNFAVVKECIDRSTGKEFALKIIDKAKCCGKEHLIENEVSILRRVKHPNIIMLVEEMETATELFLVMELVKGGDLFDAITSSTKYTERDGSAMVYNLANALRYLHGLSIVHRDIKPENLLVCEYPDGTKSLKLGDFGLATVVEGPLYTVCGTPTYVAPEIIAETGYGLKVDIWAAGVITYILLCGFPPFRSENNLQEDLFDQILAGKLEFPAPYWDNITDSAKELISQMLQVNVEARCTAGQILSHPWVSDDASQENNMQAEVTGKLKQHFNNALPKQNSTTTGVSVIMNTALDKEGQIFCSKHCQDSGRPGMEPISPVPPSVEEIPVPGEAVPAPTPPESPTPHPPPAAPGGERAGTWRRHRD
# [5] = molecular target: T1, Serine/threonine-protein kinase DCLK2 (Homo sapiens); conditions: at 10 µM
# [6] = molecular target: T2, Discoidin domain-containing receptor 2 (Homo sapiens) (UniProt Q16832); conditions: at 1 µM
# T2 sequence (whole entry): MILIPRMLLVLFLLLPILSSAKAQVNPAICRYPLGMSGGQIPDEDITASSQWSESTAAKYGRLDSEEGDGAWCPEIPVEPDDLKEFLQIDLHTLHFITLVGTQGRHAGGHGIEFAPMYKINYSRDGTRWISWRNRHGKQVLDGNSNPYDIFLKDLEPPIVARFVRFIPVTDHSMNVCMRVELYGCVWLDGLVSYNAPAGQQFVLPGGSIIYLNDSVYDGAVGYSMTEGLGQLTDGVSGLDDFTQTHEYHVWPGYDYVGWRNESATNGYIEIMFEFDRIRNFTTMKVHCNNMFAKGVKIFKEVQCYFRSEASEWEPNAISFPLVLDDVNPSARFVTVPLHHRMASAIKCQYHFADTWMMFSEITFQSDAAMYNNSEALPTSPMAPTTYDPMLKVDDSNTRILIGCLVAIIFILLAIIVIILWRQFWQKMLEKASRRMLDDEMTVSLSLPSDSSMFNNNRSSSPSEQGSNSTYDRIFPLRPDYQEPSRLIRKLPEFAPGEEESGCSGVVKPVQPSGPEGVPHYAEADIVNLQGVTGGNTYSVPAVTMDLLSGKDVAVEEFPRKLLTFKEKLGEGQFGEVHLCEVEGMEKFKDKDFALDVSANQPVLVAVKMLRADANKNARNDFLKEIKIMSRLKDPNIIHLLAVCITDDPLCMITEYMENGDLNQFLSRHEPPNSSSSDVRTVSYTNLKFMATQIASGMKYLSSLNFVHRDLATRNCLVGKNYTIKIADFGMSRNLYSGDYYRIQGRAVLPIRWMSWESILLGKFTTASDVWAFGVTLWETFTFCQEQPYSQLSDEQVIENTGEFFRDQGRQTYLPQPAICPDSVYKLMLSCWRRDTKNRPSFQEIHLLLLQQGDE
# [7] = molecular target: T2, Discoidin domain-containing receptor 2 (Homo sapiens); conditions: at 10 µM
# [8] = molecular target: T3, Myotonin-protein kinase (Homo sapiens) (UniProt Q09013); conditions: at 1 µM
# T3 sequence (whole entry): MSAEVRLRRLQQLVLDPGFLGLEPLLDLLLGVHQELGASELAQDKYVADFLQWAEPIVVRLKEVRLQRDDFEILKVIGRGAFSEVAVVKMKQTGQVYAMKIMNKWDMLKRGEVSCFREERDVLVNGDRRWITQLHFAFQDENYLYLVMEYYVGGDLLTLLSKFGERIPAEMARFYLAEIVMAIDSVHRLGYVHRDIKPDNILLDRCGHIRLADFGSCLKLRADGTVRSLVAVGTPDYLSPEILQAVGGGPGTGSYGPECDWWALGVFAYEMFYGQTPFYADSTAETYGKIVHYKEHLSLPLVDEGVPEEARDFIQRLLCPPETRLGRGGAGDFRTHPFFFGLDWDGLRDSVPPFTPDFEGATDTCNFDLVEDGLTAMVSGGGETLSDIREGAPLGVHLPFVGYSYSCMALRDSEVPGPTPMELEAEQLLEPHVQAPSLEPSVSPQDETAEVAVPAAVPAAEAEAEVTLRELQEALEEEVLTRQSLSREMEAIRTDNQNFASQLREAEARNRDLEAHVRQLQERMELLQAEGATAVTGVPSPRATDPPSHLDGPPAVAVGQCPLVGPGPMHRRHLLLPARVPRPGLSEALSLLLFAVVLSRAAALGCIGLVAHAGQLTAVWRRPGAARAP
# [9] = molecular target: T3, Myotonin-protein kinase (Homo sapiens); conditions: at 10 µM
# [10] = molecular target: T4, Serine/threonine-protein kinase 17A (Homo sapiens) (UniProt Q9UEE5); conditions: at 1 µM
# T4 sequence (whole entry): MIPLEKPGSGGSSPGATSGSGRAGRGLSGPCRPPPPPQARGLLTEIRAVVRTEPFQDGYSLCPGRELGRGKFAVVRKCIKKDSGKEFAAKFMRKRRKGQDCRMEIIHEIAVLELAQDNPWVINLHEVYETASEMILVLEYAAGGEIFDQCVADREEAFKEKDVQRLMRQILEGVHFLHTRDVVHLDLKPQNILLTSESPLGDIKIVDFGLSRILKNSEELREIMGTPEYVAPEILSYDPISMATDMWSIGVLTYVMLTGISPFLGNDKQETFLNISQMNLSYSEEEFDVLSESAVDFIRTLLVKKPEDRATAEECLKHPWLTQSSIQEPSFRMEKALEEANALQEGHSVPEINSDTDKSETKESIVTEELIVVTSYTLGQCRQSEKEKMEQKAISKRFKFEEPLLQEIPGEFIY
# [11] = molecular target: T4, Serine/threonine-protein kinase 17A (Homo sapiens); conditions: at 10 µM
# [12] = molecular target: T5, Dual specificity tyrosine-phosphorylation-regulated kinase 2 (Homo sapiens) (UniProt Q92630); conditions: at 1 µM
# T5 sequence (whole entry): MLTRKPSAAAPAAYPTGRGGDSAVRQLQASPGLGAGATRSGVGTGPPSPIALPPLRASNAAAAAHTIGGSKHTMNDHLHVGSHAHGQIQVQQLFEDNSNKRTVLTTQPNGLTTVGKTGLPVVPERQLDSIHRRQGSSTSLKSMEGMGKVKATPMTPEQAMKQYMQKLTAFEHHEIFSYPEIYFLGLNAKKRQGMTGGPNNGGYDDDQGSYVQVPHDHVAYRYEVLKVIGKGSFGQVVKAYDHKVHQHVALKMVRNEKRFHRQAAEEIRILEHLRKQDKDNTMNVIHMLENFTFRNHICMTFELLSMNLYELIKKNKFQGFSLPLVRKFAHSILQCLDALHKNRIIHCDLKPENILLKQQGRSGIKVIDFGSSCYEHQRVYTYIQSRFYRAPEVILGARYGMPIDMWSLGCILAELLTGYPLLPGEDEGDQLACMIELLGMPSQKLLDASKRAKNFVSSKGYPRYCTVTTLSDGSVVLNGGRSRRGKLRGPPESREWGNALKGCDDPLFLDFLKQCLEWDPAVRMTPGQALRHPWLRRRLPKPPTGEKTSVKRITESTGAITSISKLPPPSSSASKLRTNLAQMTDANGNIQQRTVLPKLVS
# [13] = molecular target: T5, Dual specificity tyrosine-phosphorylation-regulated kinase 2 (Homo sapiens); conditions: at 10 µM
# [14] = molecular target: T6, Ephrin type-A receptor 1 (Homo sapiens) (UniProt P21709); conditions: at 1 µM
# T6 sequence (whole entry): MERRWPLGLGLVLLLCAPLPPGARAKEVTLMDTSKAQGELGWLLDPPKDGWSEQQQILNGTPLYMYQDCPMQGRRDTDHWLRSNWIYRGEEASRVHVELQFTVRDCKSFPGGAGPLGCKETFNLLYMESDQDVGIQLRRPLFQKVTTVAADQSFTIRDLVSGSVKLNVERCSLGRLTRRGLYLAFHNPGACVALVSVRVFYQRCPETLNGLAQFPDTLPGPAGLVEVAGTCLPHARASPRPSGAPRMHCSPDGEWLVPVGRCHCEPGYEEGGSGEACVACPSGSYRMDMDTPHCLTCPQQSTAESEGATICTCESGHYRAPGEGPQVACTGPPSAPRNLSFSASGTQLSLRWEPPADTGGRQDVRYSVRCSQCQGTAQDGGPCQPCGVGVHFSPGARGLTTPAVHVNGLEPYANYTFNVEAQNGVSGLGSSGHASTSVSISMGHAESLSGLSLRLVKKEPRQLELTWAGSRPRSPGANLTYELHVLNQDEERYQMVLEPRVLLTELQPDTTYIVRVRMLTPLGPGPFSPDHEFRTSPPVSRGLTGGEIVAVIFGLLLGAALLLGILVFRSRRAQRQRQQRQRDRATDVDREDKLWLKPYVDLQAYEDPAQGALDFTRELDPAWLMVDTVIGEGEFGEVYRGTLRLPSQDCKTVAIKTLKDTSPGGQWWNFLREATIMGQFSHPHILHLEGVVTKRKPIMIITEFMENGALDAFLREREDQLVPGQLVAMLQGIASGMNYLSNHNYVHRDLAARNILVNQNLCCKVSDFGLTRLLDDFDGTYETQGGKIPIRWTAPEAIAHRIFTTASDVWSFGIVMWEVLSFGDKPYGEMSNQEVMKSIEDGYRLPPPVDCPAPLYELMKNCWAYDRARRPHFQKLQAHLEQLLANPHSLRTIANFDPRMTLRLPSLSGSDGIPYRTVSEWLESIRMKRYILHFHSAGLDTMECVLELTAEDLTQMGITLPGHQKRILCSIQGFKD
# [15] = molecular target: T6, Ephrin type-A receptor 1 (Homo sapiens); conditions: at 10 µM
# [16] = molecular target: Ephrin type-A receptor 2 (Homo sapiens) (UniProt P29317); conditions: at 1 µM
# [17] = molecular target: Ephrin type-A receptor 2 (Homo sapiens) (UniProt P29317); conditions: at 10 µM
# [18] = molecular target: T7, Ephrin type-A receptor 3 (Homo sapiens) (UniProt P29320); conditions: at 1 µM
# T7 sequence (whole entry): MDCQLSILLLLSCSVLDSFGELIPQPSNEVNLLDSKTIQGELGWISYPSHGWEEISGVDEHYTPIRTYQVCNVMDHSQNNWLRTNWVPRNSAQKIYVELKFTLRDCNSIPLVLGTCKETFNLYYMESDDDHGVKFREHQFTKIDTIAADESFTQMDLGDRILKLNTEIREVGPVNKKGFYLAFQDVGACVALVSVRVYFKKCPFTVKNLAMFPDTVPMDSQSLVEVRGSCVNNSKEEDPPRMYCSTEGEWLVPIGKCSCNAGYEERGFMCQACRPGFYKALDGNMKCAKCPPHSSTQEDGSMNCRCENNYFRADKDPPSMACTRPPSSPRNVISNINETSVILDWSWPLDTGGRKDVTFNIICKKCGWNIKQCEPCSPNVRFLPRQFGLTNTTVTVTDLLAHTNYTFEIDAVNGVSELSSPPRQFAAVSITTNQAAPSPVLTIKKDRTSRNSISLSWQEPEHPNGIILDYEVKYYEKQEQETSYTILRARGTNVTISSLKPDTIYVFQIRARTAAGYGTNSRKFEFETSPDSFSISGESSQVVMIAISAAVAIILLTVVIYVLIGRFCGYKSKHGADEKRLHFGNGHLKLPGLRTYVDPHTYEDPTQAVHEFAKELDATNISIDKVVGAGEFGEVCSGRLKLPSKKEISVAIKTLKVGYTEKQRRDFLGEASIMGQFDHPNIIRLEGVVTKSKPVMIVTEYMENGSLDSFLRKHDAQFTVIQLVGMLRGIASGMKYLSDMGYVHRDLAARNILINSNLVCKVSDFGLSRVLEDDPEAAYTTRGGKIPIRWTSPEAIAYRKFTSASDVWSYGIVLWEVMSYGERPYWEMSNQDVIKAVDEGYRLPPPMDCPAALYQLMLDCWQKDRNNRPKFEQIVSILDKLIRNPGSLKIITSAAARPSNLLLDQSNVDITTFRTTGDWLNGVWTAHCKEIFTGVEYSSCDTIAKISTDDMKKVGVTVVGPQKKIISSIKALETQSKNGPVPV
# Chain of Ephrin type-A receptor 2 (Homo sapiens) (P29317 whole entry): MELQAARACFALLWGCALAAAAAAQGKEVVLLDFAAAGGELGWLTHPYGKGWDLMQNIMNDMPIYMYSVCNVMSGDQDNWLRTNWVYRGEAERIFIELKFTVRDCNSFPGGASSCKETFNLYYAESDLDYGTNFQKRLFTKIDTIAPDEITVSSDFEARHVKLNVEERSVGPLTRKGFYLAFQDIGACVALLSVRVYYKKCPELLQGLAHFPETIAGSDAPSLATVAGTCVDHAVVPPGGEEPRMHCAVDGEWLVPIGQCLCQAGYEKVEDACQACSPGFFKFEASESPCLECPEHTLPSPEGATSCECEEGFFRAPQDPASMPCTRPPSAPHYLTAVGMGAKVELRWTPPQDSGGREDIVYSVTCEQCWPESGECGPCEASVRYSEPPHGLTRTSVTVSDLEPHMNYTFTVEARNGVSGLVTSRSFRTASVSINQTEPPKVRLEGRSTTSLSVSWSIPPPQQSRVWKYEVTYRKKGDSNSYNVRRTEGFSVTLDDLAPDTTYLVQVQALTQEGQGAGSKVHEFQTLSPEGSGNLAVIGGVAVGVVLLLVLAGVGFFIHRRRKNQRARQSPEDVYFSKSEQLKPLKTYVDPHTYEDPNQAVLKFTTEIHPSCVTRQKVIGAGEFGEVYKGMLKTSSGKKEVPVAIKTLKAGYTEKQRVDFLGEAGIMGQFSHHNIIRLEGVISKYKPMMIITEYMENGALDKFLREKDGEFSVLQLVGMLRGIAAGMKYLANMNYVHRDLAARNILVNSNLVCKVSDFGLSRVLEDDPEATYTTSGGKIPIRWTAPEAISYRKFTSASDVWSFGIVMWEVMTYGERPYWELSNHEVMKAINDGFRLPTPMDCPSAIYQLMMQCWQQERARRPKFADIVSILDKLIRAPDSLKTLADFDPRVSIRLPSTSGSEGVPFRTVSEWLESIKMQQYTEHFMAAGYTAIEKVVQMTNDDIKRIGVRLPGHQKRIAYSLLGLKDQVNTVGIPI
# Chain of Death-associated protein kinase 2 (Homo sapiens) (Q9UIK4 whole entry, looked up): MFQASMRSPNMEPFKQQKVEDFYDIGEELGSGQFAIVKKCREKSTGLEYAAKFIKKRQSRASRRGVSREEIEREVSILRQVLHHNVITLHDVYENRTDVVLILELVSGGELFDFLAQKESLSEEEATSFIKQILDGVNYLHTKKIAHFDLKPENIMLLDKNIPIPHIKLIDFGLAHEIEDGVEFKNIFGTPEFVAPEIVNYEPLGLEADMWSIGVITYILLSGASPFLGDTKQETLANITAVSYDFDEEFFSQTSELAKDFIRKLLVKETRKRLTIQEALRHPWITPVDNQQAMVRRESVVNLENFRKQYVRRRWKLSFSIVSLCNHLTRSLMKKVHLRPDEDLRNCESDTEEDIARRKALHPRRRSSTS
# Chain of Death-associated protein kinase 1 (Homo sapiens) (P53355 whole entry, looked up): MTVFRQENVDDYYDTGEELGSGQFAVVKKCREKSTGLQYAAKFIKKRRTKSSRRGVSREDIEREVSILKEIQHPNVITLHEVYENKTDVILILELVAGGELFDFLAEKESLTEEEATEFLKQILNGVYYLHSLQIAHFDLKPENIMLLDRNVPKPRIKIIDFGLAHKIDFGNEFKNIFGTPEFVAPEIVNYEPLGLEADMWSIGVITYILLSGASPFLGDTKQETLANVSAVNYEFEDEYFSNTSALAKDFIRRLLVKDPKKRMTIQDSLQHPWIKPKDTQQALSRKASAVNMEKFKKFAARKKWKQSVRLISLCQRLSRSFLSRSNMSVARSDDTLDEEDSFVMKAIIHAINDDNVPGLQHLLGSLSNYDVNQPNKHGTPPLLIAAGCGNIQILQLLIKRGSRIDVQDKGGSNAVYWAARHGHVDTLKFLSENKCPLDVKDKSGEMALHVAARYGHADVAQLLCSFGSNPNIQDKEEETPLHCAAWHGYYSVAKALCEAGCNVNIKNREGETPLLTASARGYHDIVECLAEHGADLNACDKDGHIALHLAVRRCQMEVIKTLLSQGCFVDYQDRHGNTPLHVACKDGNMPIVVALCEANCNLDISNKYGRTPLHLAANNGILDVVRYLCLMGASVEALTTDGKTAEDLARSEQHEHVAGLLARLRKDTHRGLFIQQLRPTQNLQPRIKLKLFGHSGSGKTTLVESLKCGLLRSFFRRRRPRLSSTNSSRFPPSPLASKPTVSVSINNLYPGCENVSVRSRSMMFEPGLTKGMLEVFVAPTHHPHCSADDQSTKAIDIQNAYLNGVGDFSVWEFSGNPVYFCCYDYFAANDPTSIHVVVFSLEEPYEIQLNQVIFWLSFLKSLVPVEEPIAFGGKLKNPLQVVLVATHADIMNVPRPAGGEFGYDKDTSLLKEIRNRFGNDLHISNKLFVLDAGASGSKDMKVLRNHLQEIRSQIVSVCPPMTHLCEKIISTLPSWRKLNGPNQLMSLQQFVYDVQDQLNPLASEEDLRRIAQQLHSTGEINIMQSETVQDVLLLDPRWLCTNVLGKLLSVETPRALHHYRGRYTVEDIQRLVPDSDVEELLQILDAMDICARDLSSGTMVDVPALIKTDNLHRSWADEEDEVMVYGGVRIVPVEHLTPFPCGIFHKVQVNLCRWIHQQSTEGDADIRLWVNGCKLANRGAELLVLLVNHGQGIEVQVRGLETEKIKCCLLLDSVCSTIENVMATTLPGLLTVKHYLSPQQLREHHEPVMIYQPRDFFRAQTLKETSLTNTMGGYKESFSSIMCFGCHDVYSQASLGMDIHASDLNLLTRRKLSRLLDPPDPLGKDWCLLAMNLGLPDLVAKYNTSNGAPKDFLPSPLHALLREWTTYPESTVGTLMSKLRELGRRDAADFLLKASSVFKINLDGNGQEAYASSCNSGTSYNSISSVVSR
SMILES,residual activity [1] [%],residual activity [2] [%],residual activity [3] [%],residual activity [4] [%],residual activity [5] [%],residual activity [6] [%],residual activity [7] [%],residual activity [8] [%],residual activity [9] [%],residual activity [10] [%],residual activity [11] [%],residual activity [12] [%],residual activity [13] [%],residual activity [14] [%],residual activity [15] [%],residual activity [16] [%],residual activity [17] [%],residual activity [18] [%]
Nc1n[nH]c2nnc(-c3c(-c4ccccc4)nn4ccccc34)cc12,88,95,99,128,75,94,74,92,75,83,117,94,88,96,66,91,95,94
COc1ccc(OC)c2c(=S)c3ccccc3[nH]c12,93,106,95,101,67,99,103,120,87,94,97,90,66,113,88,96,101,90
